PubChem BioAssay (EPA / NIEHS)
Values joined by “and” are separate entries in the source; they are usually repeats but may differ in a detail not shown here. Identical values can stand only once. Results filed as inconclusive are left out. The source holds several records for some structures; these can differ, active in one and inactive in another. Active and inactive are the calls of the source. Rule for the calls, unless noted: active = hit-call score of the fitted dose curve at least 0.9, where 1 is the maximum; inconclusive = response in the unintended direction; inactive = score below 0.9.

Experiments:
[1] = read-out: UDP glucuronosyltransferase (UGT1A1), UGT1A1 (gene 54658); experiment: LTEA_HepaRG_UGT1A1: Life Technologies and Expression Analysis (LTEA) Assay for UDP glucuronosyltransferase (UGT1A1) using HepaRG (AID 2283538; active = hit-call score of the fitted dose curve at least 0.9, where 1 is the maximum; inactive = score below 0.9); conditions: mRNA level, 48 h; actives raise or lower the signal
Method in brief: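 Differentiated human HepaRG cells in serum-free induction medium were exposed in duplicate for 48 h to eight half-log concentrations up to 100 uM in 0.5% DMSO. UGT1A1 mRNA was quantified by TaqMan qRT-PCR, normalized to ACTB, GAPDH and POLR2A, and fitted bidirectionally against DMSO.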

[2] = read-out: UDP glucuronosyltransferase (UGT1A6), UGT1A6 (gene 54578); experiment: LTEA_HepaRG_UGT1A6: Life Technologies and Expression Analysis (LTEA) Assay for UDP glucuronosyltransferase (UGT1A6) using HepaRG (AID 2283539; active = hit-call score of the fitted dose curve at least 0.9, where 1 is the maximum; inactive = score below 0.9); conditions: mRNA level, 48 h; actives raise or lower the signal
Method in brief: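 Expression was quantified by TaqMan qRT-PCR on Fluidigm arrays with ACTB/GAPDH/POLR2A normalization and bidirectional fitting against 0.5% DMSO. HepaRG cells (~100,000/well) were treated in duplicate for 48 h at eight half-log concentrations up to 100 uM in serum-free induction medium.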

[3] = read-out: X-box binding protein 1 (XBP1), XBP1 (gene 7494); experiment: LTEA_HepaRG_XBP1: Life Technologies and Expression Analysis (LTEA) Assay for X-box binding protein 1 (XBP1) using HepaRG (AID 2283540; active = hit-call score of the fitted dose curve at least 0.9, where 1 is the maximum; inactive = score below 0.9); conditions: mRNA level, 48 h; actives raise or lower the signal
Method in brief: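 XBP1 transcript by qRT-PCR (housekeeping-normalized: ACTB, GAPDH, POLR2A) after 48 h chemical treatment of HepaRG cells, 8-point half-log series topping at 100 uM, vehicle 0.5% DMSO. Gain and loss of signal fitted relative to DMSO.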

[4] = LTEA_HepaRG_LDH_cytotoxicity: Cytotoxicity Assessment in the Life Technologies and Expression Analysis (LTEA) Assay (AID 2283563);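 for AC50: LDH activity released into spent culture medium as a marker of cell death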
Method in brief: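 LDH release into culture medium read after 48 h chemical treatment of HepaRG cells. Duplicate wells, eight-point half-log series topping at 100 uM, 0.5% DMSO vehicle and baseline.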

[5] = ATG_XTT_Cytotoxicity: Cytotoxicity Assessment in the Attagene TRANS-FACTORIAL HepG2 Assay (AID 2283584);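 for AC50: cells exposed to compound for 24 h before reading; active means loss of viability signal versus DMSO baseline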
Method in brief: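 Viability endpoint from XTT after 24 h chemical exposure of reporter-transfected human HepG2 liver cells; signal loss fitted relative to DMSO negative control.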

[6] = TOX21_p53_BLA_p2_viability: Viability Assessment in the Tox21 HCT-116 p53 Agonism Beta-lactamase Assay, Phase 2 (AID 2283591);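 note: compound exposure lasted 16 h at 37 °C; actives lower the ATP signal meaning cytotoxicity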
Method in brief: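 HCT116 p53-bla cells, 4000/well, dosed after 5 h plating (217-fold dilution of DMSO stocks) and incubated 16 h at 37C. Viability taken as cellular ATP by CellTiter-Glo luminescence after 30 min RT; signal loss marks cytotoxicity.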

[7] = target: Cellular tumor antigen p53 (Homo sapiens) (UniProt P04637); experiment: TOX21_p53_BLA_p2_ratio: Tox21 HCT-116 p53 Agonism Beta-lactamase Assay, Ratio, Phase 2 (AID 2283592)
Sequence of Cellular tumor antigen p53 (Homo sapiens) (P04637 whole entry, looked up): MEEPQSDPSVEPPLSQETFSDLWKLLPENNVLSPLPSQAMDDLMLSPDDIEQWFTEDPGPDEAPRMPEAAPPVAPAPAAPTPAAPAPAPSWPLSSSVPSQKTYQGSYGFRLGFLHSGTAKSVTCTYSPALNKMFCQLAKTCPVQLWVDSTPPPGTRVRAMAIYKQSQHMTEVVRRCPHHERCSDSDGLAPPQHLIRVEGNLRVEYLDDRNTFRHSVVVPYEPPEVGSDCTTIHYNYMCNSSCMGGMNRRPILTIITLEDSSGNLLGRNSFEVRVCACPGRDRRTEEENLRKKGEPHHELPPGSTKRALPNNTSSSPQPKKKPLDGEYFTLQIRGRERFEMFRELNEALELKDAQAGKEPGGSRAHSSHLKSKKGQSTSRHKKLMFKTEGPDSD
Method in brief: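 Gain-of-signal p53 agonism was scored from the beta-lactamase FRET ratio (460/530 nm, 405 nm excitation) in HCT116 cells treated 16 h at 37C, 5% CO2, with DMSO serving as negative control and baseline.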

[8] = TOX21_p53_BLA_p3_viability: Viability Assessment in the Tox21 HCT-116 p53 Agonism Beta-lactamase Assay, Phase 3 (AID 2283593);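 note: cells exposed to compound for 16 h before reading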
Method in brief: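 HCT116 cells, 4000/well, dosed 5 h after plating by pin transfer (217-fold dilution from DMSO stock) and incubated 16 h at 37C, 5% CO2. Viability read as ATP luminescence with CellTiter-Glo after 30 min at room temperature.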

[9] = target: Cellular tumor antigen p53 (Homo sapiens) (UniProt P04637); experiment: TOX21_p53_BLA_p3_ratio: Tox21 HCT-116 p53 Agonism Beta-lactamase Assay, Ratio, Phase 3 (AID 2283596)
Method in brief: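 HCT116 p53-bla cells (4000/well) given compound in DMSO (217-fold dilution) after 5 h, incubated 16 h at 37C. CCF4-AM substrate 2 h at room temperature; 460/530 nm emission ratio, gain fitted against DMSO.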

[10] = TOX21_p53_BLA_p4_viability: Viability Assessment in the Tox21 HCT-116 p53 Agonism Beta-lactamase Assay, Phase 4 (AID 2283597);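 note: hits lower the luminescence signal meaning cytotoxicity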
Method in brief: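 Following a 16 h exposure at 37C, the treated HCT116 wells were first read for the FRET ratio. They were then lysed with CellTiter-Glo, and ATP luminescence was recorded after 30 min at room temperature.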

[11] = target: Cellular tumor antigen p53 (Homo sapiens) (UniProt P04637); experiment: TOX21_p53_BLA_p5_ratio: Tox21 HCT-116 p53 Agonism Beta-lactamase Assay, Ratio, Phase 5 (AID 2283599)
Method in brief: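 HCT-116 p53-bla cells (4000/well) plated 5 h, dosed with compound (217-fold DMSO dilution) for 16 h at 37 C; CCF4-AM substrate 2 h at room temperature. Activity is the 460/530 nm emission ratio (405 nm excitation), fitted in gain-of-signal direction versus DMSO.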

[12] = TOX21_p53_BLA_p5_viability: Viability Assessment in the Tox21 HCT-116 p53 Agonism Beta-lactamase Assay, Phase 5 (AID 2283600)
Method in brief: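 After the 460/530 nm beta-lactamase measurement, the wells received an ATP-detection luciferase reagent; signal was read 30 min later at RT. Compound treatment lasted 16 h on cells pre-incubated 5 h post-seeding.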

[13] = target: Cellular tumor antigen p53 (Homo sapiens) (UniProt P04637); experiment: TOX21_p53_BLA_p4_ratio: Tox21 HCT-116 p53 Agonism Beta-lactamase Assay, Ratio, Phase 4 (AID 2283601)
Method in brief: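 HCT-116 p53 beta-lactamase reporter cells (4000/well) preincubated 5 h, then compound (217-fold dilution of DMSO stock) for 16 h at 37C. CCF4-AM substrate added 2 h at room temperature; 460/530 nm emission ratio fitted upward versus DMSO.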

[14] = Tanguay_ZF_120hpf_MORT_legacy: (Legacy) Oregon State University Tanguay Lab 120 Hour Post-fertilization zebrafish Assay for Mortality (AID 2283633)
Method in brief: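 Static waterborne exposure from 6 to 120 hpf at 28C of single dechorionated wild-type (5D) embryos per well, 0.64% DMSO final. Death recorded present/absent by brightfield at 24 and 120 hpf.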

[15] = Tanguay_ZF_120hpf_YSE_legacy: (Legacy) Oregon State University Tanguay Lab 120 Hour Post-fertilization zebrafish Assay for Yolk Sac Edema (AID 2283634);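 for AC50: actives raise the incidence of yolk sac edema above the DMSO baseline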
Method in brief: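 Presence or absence of yolk sac edema was recorded at 120 hpf in surviving larvae. These were wild-type Tropical 5D embryos, chorion removed at 4 hpf, held in static exposure at 28C from 6 hpf with 0.64% DMSO vehicle.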

[16] = Tanguay_ZF_120hpf_AXIS_legacy: (Legacy) Oregon State University Tanguay Lab 120 Hour Post-fertilization zebrafish Assay for Body Axis Malformation (AID 2283635);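 for AC50: potency for an increased fraction of larvae scored with body axis malformation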
Method in brief: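 Binary scoring of axis defects at 120 hpf under brightfield, fitted positive versus DMSO. Tropical 5D embryos, chorion removed by pronase at 4 hpf, were singly exposed in sealed, dark plates at 28C from 6 hpf; DMSO 0.64% final.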

[17] = Tanguay_ZF_120hpf_EYE_legacy: (Legacy) Oregon State University Tanguay Lab 120 Hour Post-fertilization zebrafish Assay for Eye Malformation (AID 2283636);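 note: binary presence or absence of eye malformation scored by brightfield in 120 hpf larvae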
Method in brief: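 Dechorionated Tropical 5D zebrafish embryos, one per well from 6 hpf, static exposure to 120 hpf at 28C, 0.64% DMSO. Eye malformation scored present/absent by brightfield; dead embryos not scored.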

[18] = Tanguay_ZF_120hpf_SNOU_legacy: (Legacy) Oregon State University Tanguay Lab 120 Hour Post-fertilization zebrafish Assay for Snout Malformation (AID 2283637)
Method in brief: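 Dechorionated tropical 5D wild-type zebrafish embryos exposed statically from 6 to 120 hpf at 28C, one per well, in 0.64% DMSO. Snout malformation scored as present/absent by brightfield at 120 hpf; dead embryos not scored.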

[19] = Tanguay_ZF_120hpf_JAW_legacy: (Legacy) Oregon State University Tanguay Lab 120 Hour Post-fertilization zebrafish Assay for Jaw Malformation (AID 2283638);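 for AC50: active means more embryos with jaw malformation than DMSO controls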
Method in brief: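 Binary jaw-malformation call at 120 hpf by brightfield microscopy. Embryos (Tropical 5D strain, chorion removed at 4 hpf) were dosed statically at 6 hpf, one per well, at 28C with 0.64% DMSO. Embryos that died were not scored.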

[20] = Tanguay_ZF_120hpf_OTIC_legacy: (Legacy) Oregon State University Tanguay Lab 120 Hour Post-fertilization zebrafish Assay for Otic Vesicle Malformation (AID 2283639)
Method in brief: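 Tropical 5D wild-type zebrafish embryos were exposed statically in sealed, foil-covered plates at 28C until 120 hpf, with 0.64% (vol/vol) DMSO final. Otic vesicle malformation was scored present/absent by brightfield microscopy, with DMSO as baseline.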

Measured: AC50

CCCCC(CC)COC(=O)CC(C(=O)OCC(CC)CCCC)S(=O)(=O)O (configuration not stated)
active: [1] 13.3 µM | [2] 79.9 µM | [4] 75.3 µM | [5] 43.8 µM | [6] 59.8 µM [middle of 4 runs] | [7] 77.1 µM and 82.5 µM | [8] 71.8 µM and 65 µM and 42 µM | [9] 85.9 µM and 83.5 µM | [10] 50.1 µM [middle of 4 runs] | [11] 79.2 µM [middle of 4 runs] | [12] 62.1 µM [middle of 4 runs] | [13] 79.2 µM [middle of 4 runs]
inactive: [3] | [7] | [8] | [9] | [14] | [15] | [16] | [17] | [18] | [19] | [20]

COC(=O)c1ccc(O)cc1
not listed: [20]
inactive: all other assays above

Cc1nc(-c2ccc3c(c2)CCN(CCC2CCC(NC(=O)/C=C/c4ccc(F)cc4)CC2)CC3)no1 (configuration not stated)
not listed: [8] | [11]
inactive: all other assays above

COc1ccc2c(c1)c(CC(=O)O)c(C)n2C(=O)c1ccc(Cl)cc1
not listed: [11] | [15] | [19]
inactive: all other assays above

CCCCN(CCCC)CCCC
not listed: [8] | [12] | [13] | [17]
inactive: all other assays above

Cc1ccc(C)c(C)c1
not listed: [10] | [18]
inactive: all other assays above

CC1(C)NC(=O)NC1=O
not listed: [11] | [12] | [16] | [18]
inactive: all other assays above

CCNc1cccc(C)c1
not listed: [11]
inactive: all other assays above

Cc1ccc(Cl)cc1
not listed: [8] | [11]
inactive: all other assays above

O=C(O)CCCCC(=O)O
not listed: [11] | [16]
inactive: all other assays above

COc1cc(C=O)ccc1O
active: [15] 43.3 µM | [16] 49.2 µM | [17] 60.5 µM | [18] 36.6 µM | [19] 35.3 µM | [20] 59.2 µM
not listed: [10] | [11]
inactive: all other assays above

COCCOCCOC
active: [1] 3.2 µM | [3] 1.16 µM
not listed: [8] | [10] | [19] | [20]
inactive: all other assays above

CCCCCCCCCCCC(=O)OC
not listed: [10] | [19] | [20]
inactive: all other assays above

CCCCCCCC=O
not listed: [11]
inactive: all other assays above

Cc1ccc(C(C)C)c(O)c1
active: [6] 66 µM | [11] 73.2 µM | [13] 86.6 µM
inactive: [1] | [2] | [3] | [4] | [5] | [7] | [8] | [9] | [11] | [12] | [13] | [14] | [15] | [16] | [17] | [18] | [20]
